# What was measured:
# [1] = biological target: Tumor necrosis factor receptor superfamily member 10B (Homo sapiens) (UniProt O14763); assay: caspase-8 TRAIL sensitization, hit retest, confirmation, cell-based, NB7+caspase-8, with/without TRAIL, luminescence panel (AID 651596); conditions: NB7 neuroblastoma + caspase-8, TRAIL sensitization, luminescence viability, with TRAIL, mean of runs, at 10 µM, stronger effect = higher value
# [2] = as above; conditions: NB7 neuroblastoma + caspase-8, without TRAIL, luminescence viability, without TRAIL, mean of runs, at 10 µM
# [3] = biological target: Tumor necrosis factor receptor superfamily member 10B (Homo sapiens) (UniProt O14763); assay: TRAIL sensitizers in caspase-8 expressing neuroblastoma cells, dose response, NB7 cells plus caspase-8, luminescence, panel (AID 652002); conditions: NB7 neuroblastoma +caspase-8, TRAIL sensitization, luminescence viability, NB7+Caspase-8, with TRAIL, run 1; at 12.5 µM (top of the series)
# [4] = biological target: Tumor necrosis factor receptor superfamily member 10B (Homo sapiens) (UniProt O14763); assay: as above; conditions: NB7 neuroblastoma +caspase-8, TRAIL sensitization, luminescence viability, NB7+Caspase-8, with TRAIL, run 2; at 12.5 µM (top of the series)
# [5] = as above; conditions: NB7 neuroblastoma +caspase-8, no TRAIL, compound-alone cytotoxicity counter-screen, luminescence viability, NB7+Caspase-8, run 1; at 12.5 µM (top of the series) unless noted
# [6] = as above; conditions: NB7 neuroblastoma +caspase-8, no TRAIL, compound-alone cytotoxicity counter-screen, luminescence viability, NB7+Caspase-8, run 2; at 12.5 µM (top of the series) unless noted
# Sequence of Tumor necrosis factor receptor superfamily member 10B (Homo sapiens) (O14763 whole entry, looked up): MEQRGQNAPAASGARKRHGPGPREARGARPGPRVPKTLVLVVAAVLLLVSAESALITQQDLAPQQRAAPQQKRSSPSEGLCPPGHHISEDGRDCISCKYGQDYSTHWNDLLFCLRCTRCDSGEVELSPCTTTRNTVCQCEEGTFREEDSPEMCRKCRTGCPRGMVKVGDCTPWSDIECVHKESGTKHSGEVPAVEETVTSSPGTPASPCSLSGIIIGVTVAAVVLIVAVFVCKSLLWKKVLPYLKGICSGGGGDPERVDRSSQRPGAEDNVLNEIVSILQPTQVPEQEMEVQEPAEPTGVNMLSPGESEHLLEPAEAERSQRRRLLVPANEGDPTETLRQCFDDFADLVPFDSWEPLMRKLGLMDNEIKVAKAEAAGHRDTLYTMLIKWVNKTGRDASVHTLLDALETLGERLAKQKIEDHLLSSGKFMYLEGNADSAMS
smiles,measurement,setting,value
CCOc1ccc(C(=O)Nc2cc(C)c3c(=O)oc4ccccc4c3n2)cc1,activity,[1],61.2%
same,activity,[2],62.1%
Cn1cccc1/C=C1\CCc2ccccc2C1=O,activity,[1],63.4%
same,activity,[2],51.8%
O=C(NC1CCCCC1)c1n[nH]c2c1CCCCC2,activity,[1],82.1%
same,activity,[2],80.8%
Cc1nn(Cc2ccc(Cl)cc2Cl)c(C)c1NC(=O)CCl,activity,[1],95.8%
same,activity,[2],97.8%
CCc1nn2cc(-c3ccccc3)nc2s1,activity,[1],79.7%
same,activity,[2],78.6%
CC(C)CC(NC(=O)c1ccc(Cl)cc1)C(=O)OCC(=O)c1ccc2c(c1)NC(=O)CO2 (stereo not drawn),activity,[1],71.7%
same,activity,[2],97.4%
COn1c(SCc2ccccc2)nc2ccccc2c1=O,activity,[1],65.3%
same,activity,[2],59.9%
O=C(Nc1ccc2c(c1)OCO2)c1ccc(Cl)cc1Cl,activity,[1],72.1%
same,activity,[2],67.6%
Cc1nc(-c2ccc(NC(=O)c3cccs3)cc2)cs1,activity,[1],83.1%
same,activity,[2],83.7%
COc1cc2nc(CN(C)Cc3ccc(C(C)(C)C)cc3)[nH]c(=O)c2cc1OC,activity,[1],70.5%
same,activity,[2],68%
O=C(N/N=C/c1ccc(-c2cccc(C(F)(F)F)c2)o1)c1cccc(F)c1,activity,[1],62.7%
same,activity,[2],50.6%
CN(C)c1ncnc2c1ncn2C1OC(CO)C(O)C1O (stereo not drawn),activity,[1],57.1%
same,activity,[2],45.3%
FC(F)(F)c1cccc(CC2CN(Cc3ccccc3)Cc3ccccc3N2c2cc(Cl)cc(Cl)c2)c1 (stereo not drawn),activity,[1],1.05%
same,activity,[2],-5.7%
FC(F)(F)c1cc(CCN2CCNC[C@@H]2CC2CCCCC2)cc(C(F)(F)F)c1,activity,[1],35.1%
same,activity,[2],84.2%
O=C(Cn1c2ccccc2c(=O)c2ccccc21)N/N=C/c1cc([N+](=O)[O-])ccc1N1CCCCCC1,activity,[1],49.8%
same,activity,[2],48%
COC(=O)c1c(NC(=O)COc2ccc(Cl)cc2Cl)sc2c1CC(C)(C)NC2(C)C,activity,[1],98.7%
same,activity,[2],99.3%
COc1oc(C(=O)NC2CCCCC2)c(-c2ccc(Cl)cc2)c1S(=O)(=O)c1ccccc1,activity,[1],97.8%
same,activity,[2],96.8%
CC(C)c1ccc(/C=C/C(=O)Nc2nncs2)cc1,activity,[1],57.7%
same,activity,[2],66.2%
CC(=O)Nc1cc(-c2cccc(C(=O)NCCN(C)C)c2)cn2c(-c3cccc(C(F)(F)F)c3)cnc12,activity,[1],65.3%
same,activity,[2],89.8%
COC(=O)c1ccc(N/C=C/C(=O)c2ccccc2)cc1,activity,[1],61.3%
same,activity,[2],80.2%
NC(=O)c1ccccc1NC(=O)/C=C/c1ccccc1,activity,[1],67.8%
same,activity,[2],70.7%
Cc1cc(C)cc(N2C(N)=NC(N)=NC2c2ccccc2F)c1 (stereo not drawn),activity,[1],51.1%
same,activity,[2],72.4%
Cc1occc1C(=O)O/N=C(\N)c1ccc(Cl)cc1,activity,[1],81.6%
same,activity,[2],84.7%
CC(C)COCc1ccc(O)c2ncccc12,activity,[1],38.6%
same,activity,[2],32.1%
CC1(C)CC(=O)c2sc(NC(=O)c3cccs3)nc2C1,activity,[1],91.9%
same,activity,[2],94.2%
Nc1nc(N)c2cc(Sc3ccc(Cl)cc3)ccc2n1,activity,[1],70.7%
same,activity,[2],75.5%
Cc1ccc2cc(/C=N/Nc3nc4ccccc4[nH]3)c(Cl)nc2c1,activity,[1],88.2%
same,activity,[2],83.6%
CCCc1cc(=O)[nH]c(SCC(=O)Nc2cc(S(=O)(=O)N3CCCCC3)ccc2C)n1,activity,[1],3.67%
same,activity,[2],-4.17%
O=C(Nc1ccc2c(c1)OCCO2)c1ccccc1,activity,[1],53.7%
same,activity,[2],54.6%
O=C(/C=C/c1ccc([N+](=O)[O-])cc1)Nc1ncc([N+](=O)[O-])s1,activity,[1],69.1%
same,activity,[2],68.5%
CC(=O)Nc1ccc(NC(=O)CSc2nnc(NC(=O)c3ccccc3F)s2)cc1,activity,[1],69.5%
same,activity,[2],63.9%
CCC(=O)Nc1cc2nn(-c3ccccc3)nc2cc1Cl,activity,[1],67.5%
same,activity,[2],65.9%
CSc1cc(-c2ccc(Cl)cc2)n(Cc2ccccc2)c(=O)c1C#N,activity,[1],72.2%
same,activity,[2],48.5%
COC(=O)c1ccc(CCc2cc(O)c(Br)cc2O)cc1,activity,[1],15%
same,activity,[2],19.7%
O=C(Nc1ccc2c(c1)OCCO2)c1cc2ccccc2o1,activity,[1],82%
same,activity,[2],76.8%
C/C(=N\Nc1nncc2ccccc12)c1cccc(OC(F)F)c1,activity,[1],75.8%
same,activity,[2],72.8%
CCc1ccc(C(=O)Cn2ccsc2=N)cc1,activity,[1],66.5%
same,activity,[2],66.6%
N#Cc1ccccc1NC(=O)COC(=O)/C=C/c1cn(-c2ccccc2)nc1-c1ccc(Cl)cc1,activity,[1],39.5%
same,activity,[2],80.4%
Oc1cc(NCc2ccc(F)cc2)cc2cccnc12,activity,[1],36.8%
same,activity,[2],33.5%
COc1ccc(OC)c(NC(=O)c2cc(-c3cc(Cl)ccc3O)n[nH]2)c1,activity,[1],33.7%
same,activity,[2],34.1%
Cc1ccc(C(=O)Nc2ccc3c(c2)OCCO3)c(C)c1,activity,[1],91.6%
same,activity,[2],91.5%
COc1cccc(NC(=O)Nc2ccc3c(c2)nc(C)n3C)c1,activity,[1],83.7%
same,activity,[2],82.8%
CC(=O)Oc1ccccc1C(=O)C=Cc1cccc([N+](=O)[O-])c1,activity,[1],36.3%
same,activity,[2],76.7%
Cc1ccc2nc(-c3ccncc3)cc(C(=O)Nc3ccncc3)c2c1,activity,[1],19.9%
same,activity,[2],6.6%
O=C(Nc1ccc(NC(=O)C2CCCCC2)cn1)c1ccco1,activity,[1],76.2%
same,activity,[2],80.6%
COc1cccc2cc(-c3nc4ccccc4[nH]3)c(=O)oc12,activity,[1],64.5%
same,activity,[2],61.1%
CCOC(=O)CSc1nc(-c2ccncc2)ccc1C#N,activity,[1],55.8%
same,activity,[2],55.1%
C#CCSc1nnc(-c2ccc(C)cc2)o1,activity,[1],97.6%
same,activity,[2],93.2%
CC(C)(C)c1ccc(/C=C/C(=O)NC2=NCCS2)cc1,activity,[1],49.7%
same,activity,[2],41.9%
COc1cc(SC#N)ccc1N=Cc1c(C)[nH]n(-c2ccc(C)c(C)c2)c1=O,activity,[1],93%
same,activity,[2],97.7%
Cc1cccc(-n2ncc3c(NC(C)C)ncnc32)c1,activity,[1],63.2%
same,activity,[2],64.7%
CCc1nnc(NC(=O)CSc2nc(C)cc(C)c2C#N)s1,activity,[1],81.2%
same,activity,[2],80%
Cc1ccc(C(=O)Oc2ccc(C(=O)COC(=O)c3cnccn3)cc2)cc1,activity,[1],19.9%
same,activity,[2],31.6%
Cc1ccc(-c2nc(N/N=C/c3ccccc3[N+](=O)[O-])c3ccccc3n2)cc1,activity,[1],90.3%
same,activity,[2],82.4%
CCN1CCN(CCCNC(=O)c2ccc3c(c2)NC(=O)/C(=C\c2cccc(C)c2)S3)CC1,activity,[1],41.4%
same,activity,[2],89.2%
O=C(N/N=C/c1cn(-c2ccccc2)nc1-c1cc2ccccc2o1)c1cccnc1,activity,[1],61.2%
same,activity,[2],50.2%
CCC(C)c1ccc(O)c(NC(=S)NC(=O)c2cccs2)c1 (stereo not drawn),activity,[1],56.5%
same,activity,[2],54.3%
same,"activity, % sensitization",[3],40.5%
same,"activity, % sensitization",[4],49.3%
same,"activity, % sensitization",[5],56.2%
same,"activity, % sensitization",[6],41.9%
O=C(N/N=C/c1cccc(OC(=O)c2ccco2)c1)c1ccc(F)cc1,activity,[1],57.1%
same,activity,[2],28.9%
same,"activity, % sensitization",[3],54.4%
same,"activity, % sensitization",[4],46.3%
same,"activity, % sensitization",[5],49.2%
same,"activity, % sensitization",[6],40.8%
C#CC(=O)CC1(CN(Cc2ccccc2)C(=O)OC(C)(C)C)CCCCC1,activity,[1],97.7%
same,activity,[2],49.4%
same,"activity, % sensitization",[3],78.9%
same,"activity, % sensitization",[4],34.5%
same,"activity, % sensitization",[5],89.9%
same,"activity, % sensitization",[6],57.8%
O=C(Nc1cnc2ccccn2c1=O)c1ccc(Cl)cc1Cl,activity,[1],56%
same,activity,[2],52.5%
same,"activity, % sensitization",[3],15.5%
same,"activity, % sensitization",[4],2.31%
same,"activity, % sensitization",[5],-7.49%
same,"activity, % sensitization",[6],-6.53%
Cn1nnc(NC(=O)c2ccc(C(C)(C)C)cc2)n1,activity,[1],58.1%
same,activity,[2],51.8%
same,"activity, % sensitization",[3],47.5%
same,"activity, % sensitization",[4],61.4%
same,"activity, % sensitization",[5],-4.98%
same,"activity, % sensitization",[6],39.7%
COC(=O)c1ccc(/C=C/c2nc3ccccc3c(=O)[nH]2)cc1,activity,[1],60.9%
same,activity,[2],52.2%
same,"activity, % sensitization",[3],-15.3%
same,"activity, % sensitization",[4],-22.1%
same,"activity, % sensitization",[5],2.64%
same,"activity, % sensitization",[6],-17.7%
O=C(Nc1ccc2c(c1)OCO2)c1ccc2c(c1)OCO2,activity,[1],56.3%
same,activity,[2],53.1%
same,"activity, % sensitization",[3],46.4%
same,"activity, % sensitization",[4],44.3%
same,"activity, % sensitization",[5],50.5%
same,"activity, % sensitization",[6],33.4%
C(=C\c1ccco1)/c1nc2ccccc2[nH]1,activity,[1],57.9%
same,activity,[2],31.6%
same,"activity, % sensitization",[3],-0.105%
same,"activity, % sensitization",[4],5.08%
same,"activity, % sensitization",[5],-6.68%
same,"activity, % sensitization",[6],-0.982%
O=C(Nc1ccc(Br)cc1F)c1ccc2c(c1)OCCO2,activity,[1],56.6%
same,activity,[2],43%
same,"activity, % sensitization",[3],35.1%
same,"activity, % sensitization",[4],39.5%
same,"activity, % sensitization",[5],7.23%
same,"activity, % sensitization",[6],34.6%
Cc1nn(-c2ccccc2)c2nc(N)c(C#N)c(-c3ccc(F)cc3)c12,activity,[1],61.9%
same,activity,[2],46.8%
same,"activity, % sensitization",[3],-8.21%
same,"activity, % sensitization",[4],4.3%
same,"activity, % sensitization",[5],6.23%
same,"activity, % sensitization",[6],37.2%
Cc1c(P(=S)(c2ccccc2)c2ccccc2)[n+]2ccccc2n1CCc1ccccc1,activity,[1],52%
same,activity,[2],44.7%
same,"activity, % sensitization",[3],3.09%
same,"activity, % sensitization",[4],9.7%
same,"activity, % sensitization",[5],3.44%
same,"activity, % sensitization",[6],9.46%
CCOc1ccc(-c2cc(C(=O)N3CCC(C)CC3)c3ccccc3n2)cc1,activity,[1],53.4%
same,activity,[2],47.2%
same,"activity, % sensitization",[3],23.7%
same,"activity, % sensitization",[4],31.6%
same,"activity, % sensitization",[5],-3.22%
same,"activity, % sensitization",[6],-9.62%
COc1cccc(NC(=O)c2ccc3c(c2)OCO3)c1,activity,[1],51.7%
same,activity,[2],30.6%
same,"activity, % sensitization",[3],51%
same,"activity, % sensitization",[4],42.7%
same,"activity, % sensitization",[5],48%
same,"activity, % sensitization",[6],32.2%
O=C(NC(=S)Nc1nc2c(s1)CCCC2)c1ccccc1,activity,[1],69.8%
same,activity,[2],47.3%
same,"activity, % sensitization",[3],-8.98%
same,"activity, % sensitization",[4],47.5%
same,"activity, % sensitization",[5],2.65%
same,"activity, % sensitization",[6],-0.817%
CN(C)CCCN(C(=O)c1ccc(C(=O)c2ccccc2)cc1)c1nc2ccc(F)cc2s1,activity,[1],64.6%
same,activity,[2],34.9%
same,"activity, % sensitization",[3],12.1%
same,"activity, % sensitization",[4],3.85%
same,"activity, % sensitization",[5],0.995%
same,"activity, % sensitization",[6],25.8%
CCCCC1CCC(C(=O)N(CCC(C)C)c2c(N)n(CCCC)c(=O)[nH]c2=O)CC1 (stereo not drawn),activity,[1],90.3%
same,activity,[2],39.2%
same,"activity, % sensitization",[3],-14.2%
same,"activity, % sensitization",[4],-10.1%
same,"activity, % sensitization",[5],-5.24%
same,"activity, % sensitization",[6],-5.58%
